Screening results as filed in PubChem.
Most compounds without a hit are left out; they make up all but 3.6% or so of the library.
FAS TE block: blocks the thioesterase domain of human fatty acid synthase | P49327 | recombinant FAS-TE, OMFH fluorogenic substrate, fluorescence endpoint | inhibition, % at 15 µM | hit rate 0.67% among 360,000 | AID 602261;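 active means compounds whose normalised, plate-corrected inhibition of enzyme fluorescence in the single-dose primary screen is 50% or more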
CRFBP-R2 block: CRF-BP/CRF-R2 complex antagonism; HEK293 CRF-R2/CRF-BP, CRF-induced calcium fluorescence; inhibition, % at 11.8 µM; hit rate 0.59% among 350,000; AID 588475;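 active means inhibition of the ligand-induced calcium signal above about 50% at the single tested concentration, limit read from the data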
NadD block: blocks S. aureus nicotinate mononucleotide adenylyltransferase | purified NadD enzyme, colorimetric absorbance read-out | hit rate 0.78% among 360,000 | AID 602399 | inhibition, % at 20 µM; in the data active means inhibition above about 26%
CendR NRP1 mod: modulators of CendR peptide binding to human neuropilin-1 | FAM-RPARPAR peptide binding to NRP-1, fluorescence polarization | hit rate 0.85% among 360,000 | inhibition, % at 25 µM | O14786;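 active means inhibition or corrected inhibition above about 18%, plus a signal ratio from 0.5 to 1.5, limit read from the data, passing the limit was not always enough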
Myeloid diff 2: compounds promoting myeloid differentiation; ER-HoxA9 myeloid progenitors, lysozyme-GFP differentiation, flow cytometry; calls only at 10 µM; hit rate 1% among 360,000; AID 624256;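 active means normalized GFP-positive differentiation at or above the plate's own cutoff, the solvent-only control mean plus 3 SD; inconclusive means no clear call, values can overlap the other calls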;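 further: cells exposed to compound for four days before flow analysis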
A number is an active result; i = inactive; ? = inconclusive; nt = no result given; + = active, no number; ! = not active in a repeat.

SMILES	FAS TE block	CRFBP-R2 block	NadD block	CendR NRP1 mod	Myeloid diff 2
Cc1cc(C)cc(OCc2ccc(C(=O)NN)o2)c1	i	i	i	i	+
CC(=O)N1c2ccc(S(=O)(=O)N3CCC(C(=O)Nc4cc(C)cc(C)c4)CC3)cc2CC1C (stereo not drawn)	i	i	i	i	i
COC(=O)Nc1nc(C)c(C(=O)c2ccccc2)s1	i	i	i	i	i
COc1ccc(N(C(=O)CCl)C(C(=O)NCCc2ccccc2)c2cccs2)cc1 (stereo not drawn)	63	i	i	i	i
COc1ccc(C2C(C#N)=C(N)N(c3sc4c(c3C#N)CCCC4)C3=C2C(=O)CC(C)(C)C3)cc1 (stereo not drawn)	i	i	i	i	i
CN(C)C(=O)C(CCN1CCC(O)(c2ccc(Cl)cc2)CC1)(c1ccccc1)c1ccccc1	i	i	i	i	+
CC(C)N=c1scc(-c2cccs2)n1/N=C/c1ccc(O)c(O)c1O	i	i	31	i	i
O=C(O)Cc1sc(NC2CCCCC2)nc1-c1ccc(Cl)cc1	i	i	i	i	+
COc1ccc(CC(=O)NNC2=Nc3cccc4cccc2c34)cc1OC	i	i	i	i	i
CC(C)(C)n1nc(-c2ccc(Cl)cc2)c2c(N)ncnc21	i	i	i	i	i
COc1cc(CCC(=O)Nc2ccc(C)c(S(=O)(=O)N3CCCCCC3)c2)cc(OC)c1OC	i	i	i	i	i
C[C@H]1CCC[C@]2(O[C@H](CCO)C[C@H](O)[C@H]2O)O1	i	i	i	29.2	i
CC(=O)c1ccc(C(=O)N2CCCC(CCC(=O)N(C)CCc3ccccn3)C2)s1 (stereo not drawn)	i	i	i	i	+
COc1ccc(-c2cc(C(=O)NC3CCCC3)c3ccccc3n2)cc1OC	i	96.8	i	i	i
Cc1nn(C)c(C)c1NC(=O)c1cc2nc(-c3ccco3)cc(C(F)(F)F)n2n1	i	134	i	i	i
CN(C)CC/C=C1/c2ccccc2Sc2ccc(Cl)cc21	i	i	i	27!	i
O=C(Nc1sc(-c2ccccc2)cc1C(=O)O)c1ccccc1	i	52	i	i	i
CCOC(=O)c1cc(-c2ccccc2)sc1NC(=O)COC(=O)c1ccc(Cl)c(S(N)(=O)=O)c1	i	i	42	i	i
Cc1nc(NCc2ccco2)c2c(C)c(C)sc2n1	i	i	i	i	?
CSCCC(NC(=O)c1ccco1)C(=O)NCC1CCCCC1 (stereo not drawn)	i	i	i	i	i
CCN(CC)C(=O)CSc1nc2ccccc2c(=O)n1OC(C)C	i	i	i	i	+
CN(C)CCN1CCN(C2CN(Cc3ccc(F)cc3)S(=O)(=O)C2)CC1 (stereo not drawn)	i	nt	i	i	i
Cc1ccc(NC(=S)N2CCN(Cc3ccccc3)CC2)cc1	i	i	i	26	i
COC(=O)C1=C(C)NC(=O)/C1=C\c1cc(C)n(-c2cc(C)cc(C)c2)c1C	i	i	31.7	i	i
Cc1ccc(N2CCN(C3=NC(=O)/C(=C\c4cn[nH]c4-c4ccccc4)S3)CC2)cc1	i	i	42.3	i	i
SMILES	FAS TE block	CRFBP-R2 block	NadD block	CendR NRP1 mod	Myeloid diff 2
CN(C)CCCNC(=O)/C(=C/c1ccc(-c2ccc([N+](=O)[O-])cc2)o1)NC(=O)c1ccccc1	i	i	i	i	+
COC(=O)c1c(NC(=O)CC2Nc3ccccc3NC2=O)sc(C)c1C (stereo not drawn)	i	53	i	i	i
C1=C2C[N+]3(CCCC3)CC2Cc2ccc3ccccc3c21 (stereo not drawn)	i	i	i	i	+
CCOC(=O)Cc1ccc(Nc2nc(NCc3cccs3)nc3ccsc23)cc1	i	nt	i	i	i
N#C/C(=C/c1ccc(O)c(O)c1)c1nc2ccccc2[nH]1	i	i	i	i	+
CCOC(=O)C1(C)CCN1C(=O)c1cc(C)oc1C (stereo not drawn)	i	nt	i	i	i
CC(=O)N1CCc2cc(S(=O)(=O)NCCC(=O)N3CCN(Cc4ccccc4)CC3)ccc21	i	i	i	i	i
CCCCNS(=O)(=O)c1ccc2nc(-c3cccnc3)cc(C(=O)NCC(OC)OC)c2c1	i	i	i	i	i
CCOC(=O)c1c(-c2ccccc2)csc1NC(=O)C1CCCO1 (stereo not drawn)	i	i	i	i	i
Cc1[nH][nH]c(=O)c1C(c1c(C)[nH][nH]c1=O)c1cn(C)c2ccccc12	i	i	i	20.5	i
Cc1ccc[n+](CC(=O)c2ccc(Br)cc2)c1	i	i	i	i	i
Cc1ccc2nc(SCC(=O)c3c[nH]c4ccccc34)[nH]c2c1	i	i	i	i	+
